# Data from PubChem BioAssay (NCATS).
# Where “and” joins values, the source holds several entries; their conditions need not be identical. Equal entries are not always repeated. Inconclusive results are not listed. Where a call stands in place of a potency, no number is given. A structure can be active in one record and inactive in another. Calls of active or inactive are those of the source. Calls come from the whole dose curve; as a rule, active = well fitted curve in the direction sought with a large enough effect; inconclusive = small, poorly fitted or top-dose-only effect, or another doubt; inactive = no such curve, though single readings can be large; an effect the other way counts as inactive or inconclusive.
# Assays:
# [1] = molecular target: Glutathione peroxidase 1 (Homo sapiens) (UniProt P07203); experiment: Primary qHTS Assay for Inhibitors of Recombinant Selenoprotein Glutathione Peroxidase 1 (GPX1) (AID 1845191); note: nearly all actives have a fitted effect of over 65% in size
# Glutathione peroxidase 1 (Homo sapiens), sequence (P07203 whole entry, looked up): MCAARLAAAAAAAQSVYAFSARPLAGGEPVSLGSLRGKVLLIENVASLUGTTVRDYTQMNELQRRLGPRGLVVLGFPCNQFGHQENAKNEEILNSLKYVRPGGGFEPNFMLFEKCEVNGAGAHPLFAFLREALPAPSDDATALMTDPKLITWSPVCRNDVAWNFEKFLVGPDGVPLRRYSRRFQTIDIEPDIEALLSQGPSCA
# Method in brief: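 GR-coupled readout: NADPH consumption tracked by fluorescence, ex 340/em 450 nm, at t=0 and after 15 min at RT. Final mix 10 nM GPX1, 1 mM GSH, 0.5 mM CHP, 0.5 mM NADPH, 100 nM GR, 0.01% BSA, following 30 min enzyme–compound preincubation.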
# [2] = molecular target: Phospholipid hydroperoxide glutathione peroxidase GPX4 (Homo sapiens) (UniProt P36969); experiment: Primary qHTS Assay for Inhibitors of Recombinant Selenoprotein Glutathione Peroxidase 4 (GPX4) (AID 1845192); note: nearly all actives have a fitted effect of over 65% in size; note: potency is the fitted concentration of half-maximal effect
# Phospholipid hydroperoxide glutathione peroxidase GPX4 (Homo sapiens), sequence (P36969 whole entry, looked up): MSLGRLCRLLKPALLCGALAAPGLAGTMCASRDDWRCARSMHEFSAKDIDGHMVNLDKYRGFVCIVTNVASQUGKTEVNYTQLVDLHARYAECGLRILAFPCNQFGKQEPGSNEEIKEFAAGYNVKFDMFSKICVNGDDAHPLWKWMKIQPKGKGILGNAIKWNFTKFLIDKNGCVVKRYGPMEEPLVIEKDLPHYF
# Method in brief: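 Steps: GPX4 plus compound, 30 min RT; add GR/GSH/NADPH master mix; start with cumene hydroperoxide; read 340/450 nm fluorescence at 0 and 15 min. Finals were 200 nM GPX4, 1 mM GSH, 0.5 mM CHP, 0.5 mM NADPH, 100 nM GR.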
# [3] = molecular target: Luciferin 4-monooxygenase (Photinus pyralis) (UniProt P08659); experiment: Primary firefly luciferase (FLuc) qHTS assay for identification of artifact compounds. (AID 1845220); note: nearly all actives have a fitted effect of over 60% in size
# Method in brief: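 Titrated compounds were incubated 15 min at RT, protected from light, with luciferin and ATP at 10 uM; reaction started with 10 nM FLuc, luminescence imaged at 5 min, and concentration-response fitted by Hill equation.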
# [4] = Primary fluorescence-based thiol-reactive (MSTI) qHTS assay for identification of artifact compounds. (AID 1845221); note: nearly all actives have a fitted effect of over 65% in size; note: potency is the fitted concentration of half-maximal effect
# Method in brief: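 A multi-concentration qHTS design tested compounds against 4 uM MSTI, pH 7.4 phosphate-buffered saline. Plates were protected from light for 1 h at room temperature before imaging fluorescence.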
# [5] = Primary redox qHTS assay for identification of artifact compounds. (AID 1845223)
# Method in brief: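 Redox-cycling detection via DTT (250 uM final) oxidation coupled to Amplex Red (25 uM)/HRP (250 mU/mL) in HBSS. 15 min preincubation plus 30 min after DTT, room temperature. Ex/Em 525/598 nm; 4-parameter Hill fit against DMSO and 10 uM DA3003.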
# [6] = Quantitative High-Throughput drug screen in 47 multiple myeloma cell lines against the NCATS MIPE library collection: FR4_PLB cell viability assay (AID 1918924; note: potency is the fitted concentration of half-maximal effect; nearly all actives have a fitted effect of over 35% in size)
# Method in brief: (§1)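 We plated 500 myeloma cells per well, pinned in MIPE 4.0 compounds, and incubated for 48 hours at 37C. ATP was then quantified with CellTiter-Glo, with DMSO and media-only wells defining 100% and 0%.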
# [7] = Quantitative High-Throughput drug screen in 47 multiple myeloma cell lines against the NCATS MIPE library collection: AMO1_DSMZ cell viability assay (AID 1918927; note: nearly all actives have a fitted effect of over 30% in size; note: potency is the fitted concentration of half-maximal effect)
# Method in brief: (§2)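 qHTS of the MIPE 4.0 collection: 500 myeloma cells/well, 48 h drug exposure at 37C in 5% CO2, then CellTiter-Glo for 5 min at room temperature before luminescence reading.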
# [8] = Quantitative High-Throughput drug screen in 47 multiple myeloma cell lines against the NCATS MIPE library collection: ARP1_JJKsccF8 cell viability assay (AID 1918928; note: nearly all actives have a fitted effect of over 40% in size; note: potency is the fitted concentration of half-maximal effect)
# Method in brief: (§3)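 Cell viability inhibition in this qHTS is measured via ATP content (CellTiter-Glo) after 48 h drug exposure at 37 °C. Wells hold 500 cells; DMSO-treated wells define 100% and medium-only wells 0%.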
# [9] = Quantitative High-Throughput drug screen in 47 multiple myeloma cell lines against the NCATS MIPE library collection: ARD_JJKsccE7 cell viability assay (AID 1918929; note: potency is the fitted concentration of half-maximal effect)
# Method in brief: as §2
# [10] = Quantitative High-Throughput drug screen in 47 multiple myeloma cell lines against the NCATS MIPE library collection: KMM1_JCRB cell viability assay (AID 1918960); note: nearly all actives have a fitted effect of over 30% in size; note: potency is the fitted concentration of half-maximal effect
# Method in brief: as §3
# [11] = Quantitative High-Throughput drug screen in 47 multiple myeloma cell lines against the NCATS MIPE library collection: Karpas620_DSMZ cell viability assay (AID 1918959); note: nearly all actives have a fitted effect of over 30% in size; note: potency is the fitted concentration of half-maximal effect
# Method in brief: as §1
# [12] = Quantitative High-Throughput drug screen in 47 multiple myeloma cell lines against the NCATS MIPE library collection: Delta47_JCRB cell viability assay (AID 1918925; note: nearly all actives have a fitted effect of over 45% in size; note: potency is the fitted concentration of half-maximal effect)
# Method in brief: as §2
# [13] = system: Nanoluciferase (engineered Oplophorus gracilirostris luciferase); experiment: Primary Nanoluciferase (NLuc) qHTS assay for identification of artifact compounds. (AID 1845222);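 note: NLuc secreted into diluted conditioned medium of S16 cells; series mostly up to about 54 µM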
# Method in brief: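 qHTS format, against NLuc in S16 cell-conditioned medium. Nano-Glo substrate 1:100 was added after 15 min at room temperature. Luminescence was taken after a further 5 min.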
# [14] = Quantitative High-Throughput drug screen in 47 multiple myeloma cell lines against the NCATS MIPE library collection: EJM_DSMZ cell viability assay (AID 1918926; note: nearly all actives have a fitted effect of over 30% in size; note: potency is the fitted concentration of half-maximal effect)
# Method in brief: as §2
SMILES,Potency [1],Potency [2],Potency [3],Potency [4],Potency [5],Potency [6],Potency [7],Potency [8],Potency [9],Potency [10],Potency [11],Potency [12],Potency [13],Potency [14]
COc1ccc2c(c1)CC[C@@H](CN(C)CC(=O)O)[C@H]2c1ccccc1,inactive,inactive,inactive,inactive,inactive,1050 nM (active),590 nM (active),3320 nM (active),1320 nM (active),1320 nM (active),,,,
CS(=O)(=O)c1ccc(-c2cnc(N)c(C(=O)Nc3ccccc3)n2)cc1,inactive,inactive,inactive,inactive,inactive,18700 nM (active),,,inactive,,inactive,,,
N#CCNC(=O)c1ccc(-c2ccnc(Nc3ccc(N4CCOCC4)cc3)n2)cc1,inactive,inactive,inactive,1500 nM (active),inactive,20900 nM (active),,16600 nM (active),inactive,inactive,inactive,9350 nM (active),,
CNC(=O)c1c(F)cccc1Nc1nc(Nc2cc3c(cc2OC)CCN3C(=O)CN(C)C)nc2[nH]ccc12,inactive,inactive,inactive,1060 nM (active),,10500 nM (active),,5260 nM (active),,,,52.6 nM (active),inactive,209 nM (active)
NC(=O)c1c(OCc2c(F)cc(Br)cc2F)nsc1NC(=O)NCCCCN1CCCC1,inactive,inactive,inactive,inactive,inactive,,,,,inactive,inactive,7430 nM (active),,20900 nM (active)
CCCNC(=O)Nc1ccc(Oc2ncnc3cc(OC)c(OC)cc23)cc1Cl,inactive,inactive,inactive,inactive,inactive,,inactive,inactive,,,inactive,inactive,,inactive
Cc1ccc(NC(=O)C2(c3ccc4c(c3)OC(F)(F)O4)CC2)nc1-c1cccc(C(=O)O)c1,inactive,inactive and 14.1 µM (active),inactive,inactive,inactive,,,26.4 nM (active),46.9 nM (active),59 nM (active),,52.6 nM (active),inactive,83.3 nM (active)
C[C@]12CC[C@H](O)CC1=CCC1C2CC[C@]2(C)C(n3cnc4ccccc43)=CCC12 (stereo not given in full),inactive,inactive,inactive,inactive,inactive,,inactive,,inactive,inactive,inactive,,inactive,
NCC(=O)Nc1ccc(-n2nc(C(F)(F)F)cc2-c2ccc3c(ccc4ccccc43)c2)cc1,inactive,inactive,inactive,inactive,inactive,,66.2 nM (active),23500 nM (active),148 nM (active),5260 nM (active),,18700 nM (active),inactive,
COc1cc2c(Oc3ccc(NC(=O)C4(C(=O)Nc5ccc(F)cc5)CC4)cc3F)ccnc2cc1OCCCN1CCOCC1,inactive,inactive,inactive,inactive,inactive,,5260 nM (active),,2640 nM (active),2960 nM (active),6620 nM (active),418 nM (active),inactive,
CCCCCCCCCC(=O)N[C@@H](Cc1c[nH]c2ccccc12)C(=O)N[C@H](CC(N)=O)C(=O)N[C@@H](CC(=O)O)C(=O)N[C@@H]1C(=O)NCC(=O)N[C@@H](CCCN)C(=O)N[C@@H](CC(=O)O)C(=O)N[C@H](C)C(=O)N[C@@H](CC(=O)O)C(=O)NCC(=O)N[C@H](CO)C(=O)N[C@@H]([C@@H](C)CC(=O)O)C(=O)N[C@@H](CC(=O)c2ccccc2N)C(=O)O[C@@H]1C,inactive,inactive,inactive,inactive,,,inactive,inactive,,inactive,inactive,inactive,inactive,inactive
Nc1cc(C(F)(F)F)c(-c2cc(N3CCOCC3)nc(N3CCOCC3)n2)cn1,inactive,inactive,inactive,inactive,inactive,148 nM (active),105 nM (active),209 nM (active),187 nM (active),372 nM (active),235 nM (active),296 nM (active),,5900 nM (active)
COc1ccc(C(=O)CC2(O)C(=O)Nc3c(Cl)ccc(Cl)c32)cc1 (stereo not given),inactive,inactive,inactive,inactive,inactive,833 nM (active),526 nM (active),3720 nM (active),1320 nM (active),1180 nM (active),,3720 nM (active),,3320 nM (active)
COc1cc2c(Nc3ccc(NC(=O)c4ccccc4)cc3)ncnc2cc1OCCCN1CCOCC1,inactive,inactive,inactive,inactive,inactive,,,20900 nM (active),,6620 nM (active),inactive,8330 nM (active),,
